# This is part of a sample that, as a whole, favours compounds with a hit. Of some 79,000 tested, about 15% had one in any assay. A number with no mark means an inactive call. Activity calls are given as the source filed them. Cut-off read from the data, not from the text of the source: active = growth inhibition above about 70%; inactive = the rest.
# Assay: NCI Yeast Anticancer Drug Screen. Data for the mlh1 rad18 strain (AID 175)
# Settings: S. cerevisiae mlh1 rad18 strain growth inhibition; at 5.0 µM (retest, dose inferred, filed as 0.5); hits give high values
# Summary of the method: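 Genetically defined yeast (DNA repair-deficient) exposed to compounds; growth inhibition determined relative to vehicle.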
row,SMILES,growth inhibition
1,CCC[CH2][Sn]([CH2]CCC)([CH2]CCC)[O]C(=O)C(OC(C)=O)c1ccccc1 (stereo not drawn),100% (active)
2,CC(C)(C)S(=O)(=O)O.[Ag],99% (active)
3,COc1ccc2c(c1)C(OC)C1c3c(cc4c(c3-2)OCO4)CCN1C (stereo not drawn),35%
4,Cc1nc([N+](=O)[O-])c(Sc2nncc(-c3ccccc3)n2)n1C,8%
5,CC1=CC(=O)C=CC1(C)C(Cl)(Cl)Cl (stereo not drawn),-10%
6,C=C1C(=O)C2=CC1CCC(=O)C1(C)CCC(OC(C)=O)C(C)(C)C1CC2O (stereo not drawn),15%
7,CCOc1ccc(C(CN2CCOCC2)C(C)=O)cc1OC (stereo not drawn),-18%
8,COc1cc(/C=C2\SC(=S)N(/C=C/c3nc4ccccc4[nH]c3=O)C2=O)cc(OC)c1OC,3%
9,O=[N+]([O-])c1ccc(C2N(Cc3ccc(Cl)cc3)CCN2Cc2ccc(Cl)cc2)cc1,79% (active)
10,O=[N+]([O-])/C(=C/c1ccccc1)c1ccccc1,99% (active)
11,c1ccc(-c2cc3cc4ccccc4cn3c2)cc1,61%
12,O=[N+]([O-])c1ccc2nc3ccccc3[n+]([O-])c2c1,38%
13,O=C(CBr)C(Br)C(Br)c1ccccc1 (stereo not drawn),92% (active)
14,Nc1cccc2c1-c1ccccc1C2=O,-35%

# Same assay, conditions: S. cerevisiae mlh1 rad18 strain growth inhibition; at 50.0 µM (retest, dose inferred, filed as 5.0); hits give high values
row,SMILES,growth inhibition
1,CCC[CH2][Sn]([CH2]CCC)([CH2]CCC)[O]C(=O)C(OC(C)=O)c1ccccc1 (stereo not drawn),100% (active)
2,CC(C)(C)S(=O)(=O)O.[Ag],99% (active)
3,COc1ccc2c(c1)C(OC)C1c3c(cc4c(c3-2)OCO4)CCN1C (stereo not drawn),53%
4,Cc1nc([N+](=O)[O-])c(Sc2nncc(-c3ccccc3)n2)n1C,43%
5,CC1=CC(=O)C=CC1(C)C(Cl)(Cl)Cl (stereo not drawn),-22%
6,C=C1C(=O)C2=CC1CCC(=O)C1(C)CCC(OC(C)=O)C(C)(C)C1CC2O (stereo not drawn),65%
7,CCOc1ccc(C(CN2CCOCC2)C(C)=O)cc1OC (stereo not drawn),86% (active)
8,COc1cc(/C=C2\SC(=S)N(/C=C/c3nc4ccccc4[nH]c3=O)C2=O)cc(OC)c1OC,42%
9,O=[N+]([O-])c1ccc(C2N(Cc3ccc(Cl)cc3)CCN2Cc2ccc(Cl)cc2)cc1,98% (active)
10,O=[N+]([O-])/C(=C/c1ccccc1)c1ccccc1,99% (active)
11,c1ccc(-c2cc3cc4ccccc4cn3c2)cc1,95% (active)
12,O=[N+]([O-])c1ccc2nc3ccccc3[n+]([O-])c2c1,99% (active)
13,O=C(CBr)C(Br)C(Br)c1ccccc1 (stereo not drawn),99% (active)
14,Nc1cccc2c1-c1ccccc1C2=O,29%

# Source: PubChem BioAssay (NCI)
